# Assay results reported in PubChem BioAssay AID687001 (Broad Institute, 2013).
# Measured potencies and affinities stand elsewhere. A number with no mark means an inactive call.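 How the source made its calls: active means signal-lowering compounds whose fitted half-maximal concentration is at or below twice the top tested dose in every run; inconclusive means runs disagree, flat 30 to 70% inhibition, or poor curve fit; inactive means the rest.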
# Molecular target: Protein S100-A4 (Homo sapiens) (UniProt P26447)
# Sequence (P26447 whole entry, looked up): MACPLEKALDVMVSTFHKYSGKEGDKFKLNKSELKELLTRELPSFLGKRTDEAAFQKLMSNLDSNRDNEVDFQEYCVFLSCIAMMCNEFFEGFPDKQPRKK
# Experiment: S100A4-myosin IIA binding inhibitor potency, dose response, biochemical, fluorescence polarization, cherry-picked hits (AID 687001);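 further: 0% = DMSO neutral control wells and -100% = TFP positive control wells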
# Conditions: FP, S100A4/TAMRA-myosin IIA peptide binding; series mostly up to 11 µM; activity change, negative = inhibition: at the top concentration
row,Compound,"activity change, negative = inhibition"
1,CCCC(=O)Nc1ccc2c(c1)C(=O)N(C)C[C@H](OC)[C@H](C)CN(Cc1ccccc1)[C@H](C)CO2,4.6%
2,CN(C)C(CNC(=O)CCc1nc2cc(Cl)ccc2n(Cc2ccccc2)c1=O)c1ccccc1 (stereo not given),34.5%
3,CCCC(=O)Nc1ccc2c(c1)OC[C@H](C)NC[C@H](C)[C@H](OC)CN(C)C2=O,-2.13%
4,CC1CCCCC1NC(=O)CSc1nnc(-c2ccco2)n1N (stereo not given),-4.3%
5,CCOCCCNC(=O)c1ccc2c(c1)N(CC)C(=O)c1ccccc1S2=O (stereo not given),-1.78%
6,CCCN1CCCCC(NC(=O)c2c(F)cccc2F)C1=O (stereo not given),0.997%
7,NC(=O)c1cc(S(=O)(=O)Nc2cccc(Cl)c2)cs1,-0.185%
8,COc1cccc(-c2ccc3n(c2=O)C[C@H]2[C@H](CO)[C@@H](C(=O)N4CCOCC4)N[C@@H]32)c1,4.2%
9,CCOc1ccc(OCCC(=O)N(CC(=O)Nc2ccccc2C(F)(F)F)Cc2ccco2)cc1,2.4%
10,Cc1cccc(-c2oc3ccc(-c4ccc5c(c4)OCO5)cc3c2-c2ccc(OC3CCCCO3)cc2)c1 (stereo not given),3.18%
11,O=C(OCc1cc(=O)n2ccsc2n1)c1ccc(OC(F)F)cc1,-1.21%
12,CNC[C@H]1OCCCC[C@@H](C)Oc2ccc(NC(=O)C3CCCCC3)cc2C(=O)N([C@@H](C)CO)C[C@@H]1C,11.4%
13,C[C@@H]1CN([C@H](C)CO)C(=O)CCCn2cc(nn2)CO[C@H]1CN(C)S(=O)(=O)c1ccc(Oc2ccccc2)nc1,-1.93%
14,Cc1ccc(C(=O)N2CCN(c3ccc([N+](=O)[O-])c(N4CCOCC4)c3)CC2)cc1,-1.61%
15,O=C(C[C@H]1CC[C@@H]2[C@H](COC[C@H](O)CN2C(=O)Nc2ccc3c(c2)OCO3)O1)N1CCN(c2ccccc2)CC1,5.56%
16,Cc1c(C(=O)OCC(=O)N(C)CC(=O)Nc2ccc(F)cc2)oc2ccccc12,5.97%
17,CC1(C)Cc2cccc(OCC(=O)N3CCN(c4cccc(C(F)(F)F)c4)CC3)c2O1,-1.22%
18,COc1cccc(-c2nnc(NC(=O)CCS(=O)(=O)c3ccc(F)cc3)o2)c1,-2.79%
19,CCC(=O)N1C[C@H](O)COC[C@H]2O[C@H](CC(=O)NCc3cc(F)cc(F)c3)CC[C@@H]21,16.2%
20,COc1cccc(-c2ccc([C@@H]3[C@H](CO)N4CCCCN(C(=O)c5ccc(F)cc5)C[C@@H]34)cc2)c1,8.69%
21,O=C(Nc1ccccc1F)N[C@@H]1CC[C@H](CCNC(=O)C2CCCCC2)O[C@H]1CO,9.26%
22,C[C@@H]1CCCCO[C@@H](CN(C)Cc2ccc(C(=O)O)cc2)[C@H](C)CN([C@H](C)CO)C(=O)c2cc(NC(=O)CCCN(C)C)ccc2O1,0.581%
23,CC1Sc2ccc(S(=O)(=O)N3CCC(C(=O)NCCc4ccccc4)CC3)cc2NC1=O (stereo not given),4.52%
24,CN(C)S(=O)(=O)c1ccc(Cl)c(C(=O)NNC(=O)Cn2ccc(C(F)(F)F)n2)c1,-0.517%
25,C[C@H]1CN([C@@H](C)CO)C(=O)c2cc(NC(=O)CCCCCC(=O)Nc3ccccc3N)ccc2O[C@H]1CN(C)S(=O)(=O)c1cccs1,7.67%
